Measurements reported in PubChem BioAssay AID1273 (Columbia University Molecular Screening Center, 2008).
Screen size: about 130,000 compounds; about 1,200 (0.92%) were called active.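 The calls were made as follows: active = inhibition above the mean plus 3 SD, with well images judged a real hit on visual review (cut at about 60% in these data, passing the limit was not always enough); inconclusive = inhibition over the cutoff but images rejected on review; inactive = inhibition not above the cutoff.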 The list comes from a sample in which actives are over-represented; it also holds similar structures and randomly drawn compounds.

Assay: insulin gene promoter suppression in islet cells – imaging, TRM-6 cells (human fetal islet line), eGFP reporter, cell count, primary screen (AID 1273;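 as to normalized cell count: cells exposed to compound for 48 h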)
Settings: at 2 µM; inhibition: stronger effect = higher value; normalized cell count: measured here: cell count, toxicity

Row | SMILES | inhibition | normalized cell count [%]
1 | CCN(CC)C(=O)c1ccc(NC(=O)c2cc(-n3cnnc3)ccc2Cl)cc1 | 86.7% (active) | 44.7
2 | C=CCN(CC=C)C(=O)Nc1ccc(OCC)cc1 | 36.8% (inactive) | 88.5
3 | O=C(OCCN1CCOCC1)C1(c2ccccc2)CCCC1 | -36.4% (inactive) | 95.2
4 | CC(=O)c1ccc(OC(NC(=O)Cc2ccccc2)C(Cl)(Cl)Cl)cc1 (stereo not given) | -6.45% (inactive) | 137
5 | CCOP(=O)(OCC)C(NC(=O)c1ccc(C)cc1)C(Cl)(Cl)Cl (stereo not given) | -37.5% (inactive) | 107
6 | COP(=O)(OC)C(NC(=O)c1ccc(C)cc1)C(Cl)(Cl)Cl (stereo not given) | 78.6% (active) | 102
7 | CN(C)P(=S)(Nc1ccccc1)C(Cl)(Cl)Cl (stereo not given) | 26.7% (inactive) | 29.6
8 | Cc1ccc(-c2nn(CCC#N)cc2C(=O)O)cc1C | -30% (inactive) | 85.1
9 | Cc1ccsc1C(=O)C1CCCN(Cc2ccc(O)cc2)C1 (stereo not given) | 11.1% (inactive) | 139
10 | CC(c1ccccc1)(c1ccccc1)c1ccncc1 | 27.3% (inactive) | 109
